Screens as filed in PubChem BioAssay.
gsp ag: qHTS for Agonist of gsp, the Etiologic Mutation Responsible for Fibrous Dysplasia/McCune-Albright Syndrome: qHTS; gsp mutant cells, cAMP HTRF, 30 min; Potency, µM (titrated, usually from 76.9 µM), without a hit: at the highest dose activation (cAMP increase), hits mostly activators; actives 0.13% (n = 340,000); active = well fitted activation curve with a large enough effect; inconclusive = small, poorly fitted or top-dose-only effect, or another doubt; inactive = no such curve, though single readings can be large or run the other way; cell line not stated here;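 also: phosphodiesterase inhibitor Ro 20-1724 added with compounds to block cAMP breakdown; nearly all actives have a fitted effect of over 60% in size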
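Cells stably selected in G418 were plated at 2000/well, grown 16-24 hr, then given compounds in DMSO with the PDE inhibitor […] (300 uM solution added) for 30 min at 37C; cAMP was read by HTRF.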
12-LOX inh: Primary qHTS assay for inhibitors of human arachidonate 12S-lipoxygenase (ALOX12): Round 2; Polyunsaturated fatty acid lipoxygenase ALOX12 (Homo sapiens), P18054; purified 12hLO, xylenol orange hydroperoxide absorbance; Potency, µM (series often up to 108 µM), for inactives: at the top dose activity change, negative = inhibition, most hits filed as inhibitors; actives 1.1% (n = 580,000); AID 1671190, 2021; also: % is scaled to controls: 0 for no effect and ±100 for the full control effect
Target sequence (P18054 whole entry, looked up): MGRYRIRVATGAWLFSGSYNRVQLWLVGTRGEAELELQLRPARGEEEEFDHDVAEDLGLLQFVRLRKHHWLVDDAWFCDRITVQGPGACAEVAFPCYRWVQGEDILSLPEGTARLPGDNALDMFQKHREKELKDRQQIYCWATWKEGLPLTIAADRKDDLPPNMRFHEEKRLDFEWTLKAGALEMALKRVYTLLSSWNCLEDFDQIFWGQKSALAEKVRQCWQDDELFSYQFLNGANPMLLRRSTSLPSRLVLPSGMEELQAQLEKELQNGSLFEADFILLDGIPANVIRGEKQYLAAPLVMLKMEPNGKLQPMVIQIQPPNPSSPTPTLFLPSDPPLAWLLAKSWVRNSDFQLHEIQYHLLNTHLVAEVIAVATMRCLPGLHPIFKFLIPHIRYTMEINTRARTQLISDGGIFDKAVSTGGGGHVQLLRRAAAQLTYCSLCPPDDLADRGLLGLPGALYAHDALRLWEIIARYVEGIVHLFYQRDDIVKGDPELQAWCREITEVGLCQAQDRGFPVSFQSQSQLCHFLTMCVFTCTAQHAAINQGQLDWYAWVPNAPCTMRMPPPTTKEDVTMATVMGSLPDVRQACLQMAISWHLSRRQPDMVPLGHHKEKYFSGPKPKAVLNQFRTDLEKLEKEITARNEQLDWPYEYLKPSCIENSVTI
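Purified human 12hLO at 150 nM in 25 mM Hepes, 0.01% Triton X-100, pH 7.0, preincubated 15 min at room temperature with compound. Reaction started with 40 uM arachidonic acid, 30 min at room temperature. Hydroperoxide measured by Fe-xylenol orange, 573/405 nm absorbance ratio.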
Mito fusion yeast: qHTS Assay for Small Molecule Inhibitors of Mitochondrial Division or Activators of Mitochondrial Fusion. S. cerevisiae fusion-defective mutant growth rescue, CellTiterGlo 48 h. Potency, µM (highest dose often 46.1 µM), for the others: at the top dose growth rescue (activation), most hits filed as activators. actives 0.23% (n = 320,000). AID 485298, 2010; also: % of control where 0% means no effect; nearly all actives have a fitted effect of over 45% in size
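Read-out: ATP-based luminescence (CellTiterGlo, 10 min ambient) reporting growth of fusion-defective ts yeast after 48 hours at 37C on glycerol/ethanol YPEG medium in the presence of compound.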
FUS suppressor: qHTS for Suppressors of FUS Proteinopathy: Primary screen using FUS-linked yeast assay. AID 1347120, 2019. actives 0.24% (n = 390,000). Potency, µM (top dose mostly 76.6 µM), usual class: activators. S. cerevisiae FUS-expressing, growth rescue, OD600, 24 h;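 also: plate controls were DMSO vehicle for no effect and reference control for full effect; nearly all actives have a fitted effect of over 55% in size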
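FUS-expressing yeast, raffinose-pregrown, induced in 2% galactose minimal medium at OD 0.005; compounds in a dilution series, 24hr at 30C. Growth restoration read as absorbance at 600 nm. CP55940 positive control, DMSO negative.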
gsp antagonist: qHTS for Antagonists of gsp, the Etiologic Mutation Responsible for Fibrous Dysplasia/McCune-Albright Syndrome: qHTS. gsp-mutant cells, cAMP HTRF, 30 min. Potency, µM (series often up to 76.9 µM), inactives show at the top dose activity change, negative = inhibition, hits mostly inhibitors. actives 0.4% (n = 340,000). AID 624288, 2012; calls by dose curve; cell line not stated here;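 also: intracellular cAMP measured with PDE inhibitor Ro 20-1724 present during compound exposure; % is scaled to controls: 0 for no effect and ±100 for the full control effect; nearly all actives have a fitted effect of over 65% in size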
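G418-selected cells were plated in DMEM/10% FBS for 16-24 h at 37C, then treated with compounds plus the PDE inhibitor […] (300 uM solution added) for 30 min at 37C. Intracellular cAMP was measured by HTRF after 30 min lysis at room temperature.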
* hit, by the source's call; i = inactive; ? = inconclusive; nt = no result given; ! = not active in a repeat; [ ] = remark or other dose. In the library only some 1.6% were active in any assay of this set; here they are far more common. Unless noted, calls follow the shape of the dose curve; as a rule, active = well fitted curve in the direction sought with a large enough effect; inconclusive = small, poorly fitted or top-dose-only effect, or another doubt; inactive = no such curve, though single readings can be large; an effect the other way counts as inactive or inconclusive. Potency is read from the fitted curve at half-maximal effect.

SMILES	gsp ag	12-LOX inh	Mito fusion yeast	FUS suppressor	gsp antagonist
Nc1nc(N)nc(-c2ccncc2)n1	nt	3%	nt	nt	nt
COC(=O)c1ccc(/C(O)=C(\C#N)c2nc3ccccc3s2)cc1	11%	6%	2%	i	18µM*
COC(=O)C1=C(C(=O)OC)[C@]2([C@@H]3CC=CCN[C@@H](Cc4ccccc4)C(=O)N3Cc3ccccc3)C=C[C@H]1O2	nt	-4%	nt	i	-7%
COc1ccc(NS(=O)(=O)c2ccc(NC(=S)NC(=O)c3cccc(F)c3)cc2)nn1	-1%	40µM*	-1%	nt	-23%
O=C(/C=C/c1ccco1)N(Cc1cccs1)Cc1cccs1	nt	8.9µM*	nt	nt	nt
CCCCc1nn2cc(-c3ccc(CC)cc3)nc2s1	nt	-23%	nt	nt	nt
Cc1cccc(OCC(=O)Nc2ccc(N3CCCC3)cc2)c1C	-22%	?	-4%	25µM*	2%
Cc1noc2c(NCC3CCOCC3)cc(-c3ccc(F)cc3)nc12	nt	56µM*	nt	nt	nt
Cc1cccc(-c2nc(-c3ccc(Br)cc3)no2)c1	nt	-28%	nt	nt	nt
COC(=O)C1=C(C)N(Cc2ccccc2)C(=S)N[C@H]1c1ccccc1	nt	?	5%	i	-6%
S=c1[nH]nc(Nc2ccc(Cl)cc2)s1	0%	?	16%	i	-16%
Cc1cc(-c2c(C)[nH]n(-c3ccc(Cl)cc3)c2=O)n[nH]1	-1%	34%	0%	?	40µM*
Cc1cc(NS(=O)(=O)c2ccc(Nc3nc(-c4ccc(C)c(C)c4)cs3)cc2)no1	-7%	4.5µM*	-9%	nt	22µM*
COC(=O)c1sc(-c2ccc(C(C)(C)C)cc2)cc1NC(=O)CSCC(=O)O	4%	?	15%	28µM*	?
COc1cccc(C2/C(=C(\O)c3ccc4c(c3)OCCO4)C(=O)C(=O)N2c2nnc(C)s2)c1 (configuration not stated)	8.9µM*	?	1%	i	-10%
Cc1ccc(Cc2c(-c3ccc(F)cc3)nc3cc(C)ccn23)cc1	?	20µM*	nt	i	nt
OC(CCN1CC2CCC(CC2)C1)(Cc1ccccc1)c1ccco1 (configuration not stated)	7%[15.4 µM]	2.5µM*	nt	i	3%
COc1ccc(CNC(=O)c2nc(CC(=O)Nc3cccc4ncccc34)no2)cc1	nt	-7%	nt	nt	nt
CCOc1ccc(C(=O)CC2(O)C(=O)Nc3ccc(Cl)cc32)cc1 (configuration not stated)	nt	23%	nt	nt	nt
Cn1c2ccccc2c2ccc3c(c21)C(=O)C=CC3=O	-11%	?	nt	nt	-2%
NC(=O)CC(NC(=O)Cc1cccc2ccccc12)c1ccc(N2CCCCCCC2)c([N+](=O)[O-])c1 (configuration not stated)	-5%	-18%	-1%	i	50µM*
NS(=O)(=O)c1ccc(Nc2nc(-c3ccc(F)cc3)cs2)cc1	5%[15.4 µM]	40µM*	-3%	i	?
Cn1ccc2cc3c(cc21)CCN3C(=O)Nc1cccnc1	nt	9.7µM*!	?	?	-13%
N[C@@H](CC(=O)O)C(=O)O	nt	?	-3%	nt	nt
O=C(c1ccco1)N1CCN(Cc2cc(=O)c(OCc3ccccc3)co2)CC1	20µM*	-14%	15%	i	8%
SMILES	gsp ag	12-LOX inh	Mito fusion yeast	FUS suppressor	gsp antagonist
CCOC(=O)c1sc2nc(C)n(N)c(=O)c2c1C	-5%	3%	1%	i	0%
COc1cccc(Nc2nc(-c3ccc(CNC(C)=O)cc3)cs2)c1	nt	16µM*	nt	nt	nt
C/C(=N/Nc1ccc(S(N)(=O)=O)cc1[N+](=O)[O-])c1ccccc1Br	nt	35µM*	nt	nt	nt
Cc1cc(C)c(C#N)c(SCc2ccccc2C)n1	22%	-1%	7.1µM*	i	1%
O=C(COc1ccc(Cl)cc1)Nc1ncc([N+](=O)[O-])s1	3%[15.4 µM]	-10%	9%	i	35µM*
Cn1c(CCc2ccccc2)nc2cc(NC(=O)c3ccc(C#N)cc3)ccc21	nt	3%	nt	nt	nt
O=C(Cc1ccc(N(Cc2ccc(F)cc2)C(=O)c2ccco2)cc1)NCc1ccc(F)cc1	nt	32µM*	nt	nt	nt
O=C(Nc1ccc(CN2CCOCC2)cc1)c1ccc(-c2cc(Cl)ccc2Cl)o1	-3%	0%	10µM*	i	-14%
Cc1cccc(-n2c(-c3csc(C)c3)n[nH]c2=S)c1	8%	?	1%	i	-33%
S=c1[nH]c(-c2ccccc2)cn1/N=C/c1ccc(Br)cc1	-2%[15.4 µM]	40µM*	-4%	i	nt
c1ccc2c(CNC3CCCCC3)cccc2c1	nt	-74%	nt	nt	nt
Cc1nc(-c2ccc(C)c(S(=O)(=O)N3CCCC3)c2)cs1	nt	3%	nt	nt	nt
Cc1ccc2c(c1)C(O)(c1c[nH]c3ccccc13)C(=O)N2 (configuration not stated)	nt	0%	nt	nt	nt
COc1ccccc1-c1[nH]c2ccccc2c1C(C)=O	nt	0%	nt	nt	nt
COc1cc(NS(=O)(=O)c2ccc(NC(=S)NC(=O)/C=C/c3ccc(F)cc3)cc2)ncn1	2%	-11%	-3%	i	?
CCCc1noc(-c2ccn3c(CNC(=O)Cc4cccc(OC)c4)nnc3c2)n1	nt	45µM*	nt	nt	nt
Cc1ccc(/C=C2\SC(=S)N(CCC(=O)NNC(=O)c3ccccc3O)C2=O)cc1	15%	-6%	0%	i	1%
O=C1/C(=C/c2ccco2)SC(=S)N1CCC(=O)N1CCCCC1CCO (configuration not stated)	1%	45µM*	-7%	i	1%
Cc1[nH]c2ccccc2c1CC(=O)O	-25%	-22%	-4%	i	-4%
CCCC(=O)Nc1c(-c2cccc3ccccc23)c(=O)c2ccccc2n1C	nt	24%	nt	nt	nt
